According to publication PMC11062922 (Nature Chemical Biology, 2023):
Like-named read-outs stand apart in the source and are kept apart here.

Tests used:
Set-up in all cases: species or system human, MV4-11 + K-562 + COLO205 + SK-N-BE2 + OVCAR-8
[1] = tested on: CDK10; details: read-out: apparent Kd; compound concentrations:100 nM and 1000 nM (sheet 'Samples'); n = 1
[2] = tested on: CDK16; details: read-out: apparent Kd; compound concentrations:100 nM and 1000 nM (sheet 'Samples'); n = 1
[3] = tested on: CDK17; details: read-out: apparent Kd; compound concentrations:100 nM and 1000 nM (sheet 'Samples'); n = 1
[4] = tested on: CDK1; details: read-out: apparent Kd; compound concentrations:100 nM and 1000 nM (sheet 'Samples'); n = 1
[5] = tested on: CDK2; details: read-out: apparent Kd; compound concentrations:100 nM and 1000 nM (sheet 'Samples'); n = 1
[6] = tested on: CDK4; details: read-out: apparent Kd; compound concentrations:100 nM and 1000 nM (sheet 'Samples'); n = 1
[7] = tested on: CDK5; details: read-out: apparent Kd; compound concentrations:100 nM and 1000 nM (sheet 'Samples'); n = 1
[8] = tested on: CDK6; details: read-out: apparent Kd; compound concentrations:100 nM and 1000 nM (sheet 'Samples'); n = 1
[9] = tested on: CDK7; details: read-out: apparent Kd; compound concentrations:100 nM and 1000 nM (sheet 'Samples'); n = 1
[10] = tested on: CDK9; details: read-out: apparent Kd; compound concentrations:100 nM and 1000 nM (sheet 'Samples'); n = 1
[11] = tested on: ICK; details: read-out: apparent Kd; compound concentrations:100 nM and 1000 nM (sheet 'Samples'); n = 1
[12] = tested on: SLK; details: read-out: apparent Kd; compound concentrations:100 nM and 1000 nM (sheet 'Samples'); n = 1
[13] = tested on: CDC42; details: read-out: apparent Kd, n = 1
[14] = tested on: GSK3A; details: read-out: apparent Kd, compound concentrations: 100 nM and 1000 nM (sheet 'Samples'), n = 1
[15] = tested on: GSK3B; details: read-out: apparent Kd, n = 1
[16] = tested on: CDC7; details: read-out: apparent Kd; compound concentrations: 100 nM and 1000 nM (sheet 'Samples'), CATDS: 1; n = 1
[17] = tested on: EGFR; details: read-out: apparent Kd; compound concentrations: 100 nM and 1000 nM (sheet 'Samples'), CATDS: 0.71685181489177596; n = 1
[18] = tested on: ERBB3; details: read-out: apparent Kd; compound concentrations: 100 nM and 1000 nM (sheet 'Samples'), CATDS: 0.132982955491593; n = 1
[19] = tested on: NNT; details: read-out: apparent Kd; compound concentrations: 100 nM and 1000 nM (sheet 'Samples'), CATDS: 0.11921325436386; n = 1
[20] = tested on: RAB5C; details: read-out: apparent Kd; compound concentrations: 100 nM and 1000 nM (sheet 'Samples'), CATDS: 0.157008240219803; n = 1
[21] = tested on: RIPK2; details: read-out: apparent Kd; compound concentrations: 100 nM and 1000 nM (sheet 'Samples'), CATDS: 0.27482887705752401; n = 1
[22] = tested on: CDKL5; details: read-out: apparent Kd; compound concentrations:100 nM and 1000 nM (sheet 'Samples'); n = 1
[23] = tested on: CLK1; details: read-out: apparent Kd; compound concentrations:100 nM and 1000 nM (sheet 'Samples'); n = 1
[24] = tested on: CLK4; details: read-out: apparent Kd; compound concentrations:100 nM and 1000 nM (sheet 'Samples'); n = 1
[25] = tested on: DYRK1A; details: read-out: apparent Kd; compound concentrations:100 nM and 1000 nM (sheet 'Samples'); n = 1
[26] = tested on: CSNK2A1;CSNK2A3; details: read-out: apparent Kd; compound concentrations:100 nM and 1000 nM (sheet 'Samples'); n = 1
[27] = tested on: CSNK2A2; details: read-out: apparent Kd; compound concentrations:100 nM and 1000 nM (sheet 'Samples'); n = 1
[28] = tested on: NQO2; details: read-out: apparent Kd; compound concentrations:100 nM and 1000 nM (sheet 'Samples'); n = 1
[29] = tested on: PRKD2; details: read-out: apparent Kd; compound concentrations:100 nM and 1000 nM (sheet 'Samples'); n = 1
[30] = tested on: PRKD3; details: read-out: apparent Kd; compound concentrations:100 nM and 1000 nM (sheet 'Samples'); n = 1
[31] = compound concentrations:100 nM and 1000 nM (sheet 'Samples')

COc1ccc(F)cc1C(=O)c1cnc(NC2CCN(S(C)(=O)=O)CC2)nc1N [RO4517872-000]
potency estimated from few doses [1]: 915 nM | potency estimated from few doses [2]: 74.1 nM | potency estimated from few doses [3]: 75.1 nM | potency estimated from few doses [4]: 402 nM | potency estimated from few doses [5]: 62.7 nM | potency estimated from few doses [6]: 1200 nM | potency estimated from few doses [7]: 221 nM | potency estimated from few doses [8]: 1680 nM | potency estimated from few doses [9]: 1460 nM | potency estimated from few doses [10]: 246 nM | potency estimated from few doses [11]: 347 nM | potency estimated from few doses [12]: 1280 nM

Cn1cc(C2=C(c3cccc(N)c3)C(=O)NC2=O)c2ccccc21 [RO0317471-000]
potency estimated from few doses ([13]; compound concentrations: 100 nM and 1000 nM (sheet 'Samples'), CATDS: 0.203680819174512): 1200 nM | potency estimated from few doses ([14]; CATDS: 0.53179335167556496): 23.5 nM | potency estimated from few doses ([15]; compound concentrations: 100 nM and 1000 nM (sheet 'Samples'), CATDS: 0.45250345973029299): 32.2 nM

NS(=O)(=O)c1cccc(-c2ccc3ncc(N4CCOCC4)nc3c2)c1 [GSK1535721A]
potency estimated from few doses [16]: 1940 nM

CN(C)c1cc2c(Nc3ccc4nc(Cc5ccccc5)[nH]c4c3)ncnc2cn1 [GW301888X]
potency estimated from few doses ([13]; compound concentrations: 100 nM and 1000 nM (sheet 'Samples'), CATDS: 0.115085372614253): 1800 nM | potency estimated from few doses [17]: 19.1 nM | potency estimated from few doses [18]: 1030 nM | potency estimated from few doses [19]: 1550 nM | potency estimated from few doses [20]: 599 nM | potency estimated from few doses [21]: 133 nM

CCN1CCC(CC(=O)Nc2n[nH]c3nnc(-c4cccc(F)c4F)cc23)CC1.O=C(O)[C@H](O)[C@@H](O)C(=O)O [SB-698596-AC]
potency estimated from few doses [2]: 53.3 nM | potency estimated from few doses [3]: 995 nM | potency estimated from few doses [22]: 46.9 nM | potency estimated from few doses [23]: 693 nM | potency estimated from few doses [24]: 1420 nM | potency estimated from few doses [25]: 1520 nM | potency estimated from few doses ([14]; CATDS: 0.61035791771228698): 0.905 nM | potency estimated from few doses [15, 31]: 2.33 nM

Cc1cccc(-c2nc(Nc3cccc(C(N)=O)c3)c3ccccc3n2)n1 [GW876019X]
potency estimated from few doses [13, 31]: 2080 nM | potency estimated from few doses [26]: 1510 nM | potency estimated from few doses [27]: 2230 nM | potency estimated from few doses [28]: 1160 nM | potency estimated from few doses [29]: 739 nM | potency estimated from few doses [30]: 1510 nM
